Sampled rows, rich in hits. Any-hit rate of the full collection: about 6.5%.
Autofluor 339: intrinsic fluorescence of library compounds, ex339/em460 – biochemical, MLSMR library, data from DPM-DC assay, artefact control, profiling panel. compound autofluorescence, ex339/em460 nm, NADH buffer; active compounds read high; 1 = no-compound wells, NADH background. fluorescence fold increase at 10 µM. 5.5% of 65,000 active. AID 709, 2007;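 active = at 10 µM, mean starting fluorescence two-fold or more over control wells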;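 note: signal is the first read of a kinetic run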
Spn PMK inh: S. pneumoniae PMK inhibitors, primary screen, biochemical, mevalonate pathway, pilot trial included; inhibition, % at 10 µM; 0.49% of 65,000 active; purified PMK, PK/LDH-coupled NADH absorbance 340 nm; phosphomevalonate kinase (Streptococcus pneumoniae D39); AID 539, 2006;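 active = top-ranked compounds by inhibition in the single 10 µM screen, taking a fixed number of the strongest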;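 note: 0% = full reaction with DMSO carrier and 100% = background rate without enzyme reaction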
Spn DPM-DC inh: S. pneumoniae DPM-DC inhibitors, primary screen, biochemical, PK/LDH-coupled NADH fluorescence; purified DPM-DC; calls only at 10 µM; 0.49% of 65,000 active; AID 556, 2006;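 active = the 320 compounds with the highest percent inhibition in the single-dose primary screen, excluding strongly autofluorescent ones, cut at about 32% in these data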;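 note: kinetic rate of NADH fluorescence loss reporting ADP formed by the decarboxylase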
NADH coupling: inhibitors of PK/LDH coupling enzymes, profiling panel, artefact control, biochemical, MLSMR library | coupled PK/LDH NADH assays, four targets | IC50, µM (doses to about 10 µM), inactives show at the top dose inhibition | 0.02% of 65,000 active;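 active = single-dose screening hits from any of four coupled enzyme assays that gave an IC50 when retested across doses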;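 note: the DPM-DC format reads NADH fluorescence rather than 340 nm absorbance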
MK inhibit: S. pneumoniae MK inhibitors, primary screen, biochemical, PK/LDH-coupled NADH absorbance. mevalonate kinase [Streptococcus pneumoniae D39]. inhibition, % at 10 µM. AID 555, 2006. purified MK, PK/LDH-coupled NADH absorbance 340 nm. 0.48% of 65,000 active;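 active = ranked among the strongest by inhibition in the single 10 µM screen, a fixed top-ranked set picked for dose follow-up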
Abs 340nm: compound light absorbance at 340 nm, profiling panel, artefact control, biochemical, MLSMR library, data from PS, PMK, MK assays. compound absorbance at 340 nm, fold over control. fold change at 10 µM. 65,000 tested, under 10 active;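 active = at 10 µM dose, initial 340 nm absorbance at least 2 fold that of control wells; inactive = change under 2 fold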;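 note: initial absorbance extrapolated from kinetic A340 decline of NADH oxidation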
* marks the source's active call; other numbers are inactive results; [ ] = another dose, or the depositor's remark.

`CC(C(=O)NCc1ccccc1)N(CCN1CCOCC1)C(=O)c1snc(C(N)=O)c1N` (configuration not stated) gave Autofluor 339 2.4*, Spn PMK inh 10, Spn DPM-DC inh inactive, NADH coupling 13%, MK inhibit 4 and Abs 340nm 1.
Cc1ccc(CN(C)CCc2ccccn2)cc1 was read as Autofluor 339 1.1, Spn PMK inh 3, Spn DPM-DC inh inactive, NADH coupling 20%, MK inhibit 56* and Abs 340nm 1.1.
`CN1CCc2c(C#N)c(N3CCCCC3)nc(N3CCOCC3)c2C1` gave Autofluor 339 1.6, Spn PMK inh 1, Spn DPM-DC inh inactive, NADH coupling 6%, MK inhibit 4 and Abs 340nm 1.1.
CCn1c(=O)cc(OCC(=O)Nc2ccccc2C#N)c2ccccc21 was read as Autofluor 339 1.1, Spn PMK inh 7, Spn DPM-DC inh inactive, NADH coupling 12%, MK inhibit 4 and Abs 340nm 1.
COc1ccc(OC)c2c(C)cc(N3CCCN(C)CC3)nc12 was read as Autofluor 339 2.2*, Spn PMK inh 0, NADH coupling 1%, MK inhibit 1 and Abs 340nm 1.1.
For CC(=O)NC(C)C(=O)OCC(=O)Nc1ccc(Br)cc1 (configuration not stated) the results were Autofluor 339 1, Spn PMK inh 8, Spn DPM-DC inh inactive, NADH coupling 1%, MK inhibit 1 and Abs 340nm 1.1.
CC1(C)Cc2nc3oc4c(N(CCO)Cc5ccccc5)ncnc4c3cc2CO1 was read as Autofluor 339 2.4*, Spn PMK inh 4, Spn DPM-DC inh inactive, NADH coupling 7%, MK inhibit 8 and Abs 340nm 1.
`Cc1noc(/C=C/c2ccco2)c1S(=O)(=O)N1CCC(C(=O)N2c3ccccc3CC2C)CC1` (configuration not stated) gave Autofluor 339 1.2, Spn PMK inh 0, Spn DPM-DC inh inactive, NADH coupling 0%, MK inhibit 0 and Abs 340nm 1.1.
O=c1c2ccccc2nc(COc2ccccc2)n1/N=C/c1ccco1 was read as Autofluor 339 1.1, Spn PMK inh 6, Spn DPM-DC inh inactive, NADH coupling 6%, MK inhibit 11 and Abs 340nm 1.
Screening Cc1ccc2nc(NCCO)nc(-c3ccccc3)c2c1 returned Autofluor 339 5*, Spn PMK inh 18, NADH coupling 17%, MK inhibit 15 and Abs 340nm 1.
CC1(C)CC(=O)c2cc(OCC(=O)N3CCN(c4ccccc4F)CC3)ccc2O1 was read as Autofluor 339 2.6*, Spn PMK inh 26*, Spn DPM-DC inh active[may fluoresce], NADH coupling 6%, MK inhibit 4 and Abs 340nm 0.99.
`CCCCNC(=O)c1cccc(C(=O)NCCCC)c1` gave Autofluor 339 1.1, Spn PMK inh 6, Spn DPM-DC inh inactive, NADH coupling 5%, MK inhibit 10 and Abs 340nm 1.
Screening COC(=O)[C@H](CCSC)NC(=O)Nc1ccc(C)cc1C returned Autofluor 339 1.1, Spn PMK inh 0, Spn DPM-DC inh inactive, NADH coupling 0%, MK inhibit 0 and Abs 340nm 1.
c1cc(-c2nc3cc(Oc4ccc5oc(-c6ccncc6)nc5c4)ccc3o2)ccn1 was read as Autofluor 339 2.6*, Spn PMK inh 4, Spn DPM-DC inh inactive, NADH coupling 4%, MK inhibit 7 and Abs 340nm 1.
`Cc1nc2sc3c(c2c2nc(-c4ccco4)nn12)CC(C)(C)OC3` gave Autofluor 339 1.1, Spn PMK inh 8, Spn DPM-DC inh inactive, NADH coupling 5%, MK inhibit 5 and Abs 340nm 1.
`COc1ccc(CNCCNC(=O)c2ccco2)c(OC)c1OC` gave Autofluor 339 1.1, Spn PMK inh 7, Spn DPM-DC inh inactive, NADH coupling 3%, MK inhibit 1 and Abs 340nm 1.
CC1=C(C(=O)OCC(C)C)C23C(=O)c4ccccc4C2(O1)OC(N)=C3C#N (configuration not stated) was read as Autofluor 339 1.1, Spn PMK inh 3, Spn DPM-DC inh inactive, NADH coupling 2% and Abs 340nm 1.1.
`Cc1cc(Oc2ccccc2)nc2ccc(O)cc12` gave Autofluor 339 2.1*, Spn PMK inh 4, NADH coupling 6%, MK inhibit 8 and Abs 340nm 1.1.
Cn1c(C(=O)NC2CCCC2)cc2c(=O)n(C)c3ccccc3c21 was read as Autofluor 339 1.3, Spn PMK inh 3, Spn DPM-DC inh inactive, NADH coupling 5%, MK inhibit 8 and Abs 340nm 1.1.
Screening CCOC(=O)N1CCN(C(=O)C2CCCN(S(C)(=O)=O)C2)CC1 (configuration not stated) returned Autofluor 339 1, Spn PMK inh 23, Spn DPM-DC inh inactive, NADH coupling 8%, MK inhibit 0 and Abs 340nm 1.
`CCc1c(C)c2ccc(OCC(=O)OC(C)C)c(C)c2oc1=O` gave Autofluor 339 3.6*, Spn PMK inh 4, NADH coupling 8%, MK inhibit 12 and Abs 340nm 1.1.
`CCSCc1nnc(SCC(=O)Nc2cccc(SC)c2)n1C` gave Autofluor 339 1, Spn PMK inh 10, Spn DPM-DC inh inactive, NADH coupling 4%, MK inhibit 9 and Abs 340nm 1.
For CCN(CC)c1ccc(-c2nn3c(-c4ccccc4OC)nnc3s2)cc1 the results were Autofluor 339 3.6*, Spn PMK inh 4, NADH coupling 4%, MK inhibit 3 and Abs 340nm 1.1.
For CC1=NN(c2ccccc2)C(=O)C1 the results were Autofluor 339 1, Spn PMK inh 0, Spn DPM-DC inh inactive, NADH coupling 5%, MK inhibit 53* and Abs 340nm 1.
`COc1ccc(-c2cnn(-c3ccccc3)c2N)cc1OC` gave Autofluor 339 1.1, Spn PMK inh 2, Spn DPM-DC inh inactive, NADH coupling 2%, MK inhibit 5 and Abs 340nm 1.1.

Screening results as filed in PubChem.
